Pf growth 96h: inhibits malaria parasite growth, 96 h; Potency, µM (doses to about 28.7 µM), inactives show top-dose activity change, negative = inhibition, most hits filed as inhibitors; AID 504834; P. falciparum luciferase reporter growth, 96 h; 6.9% of 320,000 active; also: potency is read from the fitted curve at half-maximal effect; % is scaled to controls: 0 for no effect and ±100 for the full control effect
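Readout is luminescence from an integrated firefly luciferase in P. falciparum. Red cells, 2% hematocrit and 0.05% parasitemia final, were cultured with compound through two parasite generations (96 hours) at 37 C, 5% CO2.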
HCV inhibitor: inhibitors of hepatitis C virus infection; 3.4% of 340,000 active; Huh7.5.1 HCVcc-Cre infection, luciferase reporter, 44 h; Potency, µM (highest dose often 41.8 µM), for inactives: top-dose activity change, negative = inhibition, most hits filed as inhibitors; also: potency is read from the fitted curve at half-maximal effect; % is scaled to controls: 0 for no effect and ±100 for the full control effect
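Luciferase read-out (15 sec integration) after a 15 min room-temperature substrate step quantifies HCVcc-Cre infection. Cells, 1,000 per well, had compound added 4 h post-plating, then virus at ~0.5 moi, and were cultured 44 h.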
Pf growth 48h: P. falciparum growth inhibition at 48 hours (one generation) | 5.9% of 310,000 active | AID 504832 | P. falciparum luciferase growth in erythrocytes, 48 h | Potency, µM (top dose mostly 28.7 µM), inactives show top-dose activity change, negative = inhibition, hits mostly inhibitors; also: potency is read from the fitted curve at half-maximal effect; % is scaled to controls: 0 for no effect and ±100 for the full control effect
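In quantitative HTS format, infected erythrocytes bearing luciferase-reporter parasites were treated for a single generation at 37 C. Luminescence after adding detection reagent served as the growth measure.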
Shiga toxin inh: inhibitors of Shiga toxin in Vero cells; inhibition, % at 38.7 µM; 9.2% of 290,000 active; Vero cells, Shiga toxin protein synthesis inhibition reporter; in the data active = inhibition mostly above about 28%, no sharp cut-off; inactive = mostly below about 43%; also: 0% is about no effect
HCMV inh: blocks human cytomegalovirus replication | activity change, negative = inhibition, % at 57.5 µM | HFF cells, HCMV-luciferase reporter, 72 h; hits give low values | 4.5% of 410,000 active; in the data active = activity change below about -60%; inconclusive = no clear call, values can overlap the other calls; inactive = above about -39%; also: % is scaled to controls: 0 for no effect and ±100 for the full control effect
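Human foreskin fibroblasts infected with luciferase-reporter HCMV at MOI 1 PFU/cell, compounds at two doses. Luciferase measured 72 h post infection; normalized to buffer-only basal and Salinomycin (10uM) controls.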
Cycloheximide cs: counter-screen for Shiga toxin inhibitors: cycloheximide protein synthesis inhibition; cell reporter, cycloheximide protein synthesis inhibition counterscreen; max response, %; 12% of 300,000 active; AID 2314; in the data active = max response mostly above about 13%, no sharp cut-off; inactive = mostly below about 14%; also: read at 38.3 µM for the half of the compounds with a filed dose; 0% is about no effect
Active calls of the source: *; ? = inconclusive; . = no result shown; [ ] = remark or other dose. This is a sample that favours compounds with a hit; in the whole collection about 21% have one here. Unless noted, calls follow the shape of the dose curve; as a rule, active = well fitted inhibition curve with a large enough effect; inconclusive = small, poorly fitted or top-dose-only effect, or another doubt; inactive = no such curve, though single readings can be large or run the other way.

SMILES | Pf growth 96h | HCV inhibitor | Pf growth 48h | Shiga toxin inh | HCMV inh | Cycloheximide cs
Cc1ccc(CNC(=O)CN(C)S(=O)(=O)c2ccc3c(c2)c(=O)n(C)c(=O)n3C)cc1 | . | . | . | . | -29 | .
COc1cc(C(C)=O)ccc1OCC(=O)Nc1ccccc1N1CCCCC1 | ? | ? | 13µM* | . | -37 | .
COC(=O)c1c(C)[nH]c(C(=O)/C=C/c2ccccc2Cl)c1C | -8% | -13% | 74% | 105* | 28 | 61*
COc1ccc(CC(=O)O/N=C(\N)c2ccncc2)cc1OC | . | . | . | . | -23 | .
O=C(OCc1ccccc1F)c1ccc(-c2nnn(Cc3ccccc3)n2)cc1 | . | . | . | . | 9 | .
COc1ccc(OC)c(C2c3[nH]c4ccccc4c3C[C@H]3C(=O)N(CCCOC(C)C)CC(=O)N23)c1 (stereo partly drawn) | 12µM* | -4% | 7.4µM* | -10 | 41 | -3
Cc1ccccc1COC(=O)c1nn(-c2ccccc2)nc1N | ? | -3% | -2% | 54* | ? | 32*
Cc1ccc2nc(N(CCCN(C)C)C(=O)c3ccc4ncsc4c3)sc2c1 | -30% | ? | -6% | 89* | 21 | 41*
CCOc1ccc(NC(=O)c2ccc3c(=O)n4nc(Nc5ccccc5C)sc4nc3c2)cc1 | . | . | . | . | 6 | .
Nc1sccc1C(=O)c1ccc(Cl)cc1 | ? | -11% | 142% | 24 | 8 | 24*
CC(C)[C@H]1C(=O)N2CCC[C@H]2[C@]2(O)O[C@](NC(=O)[C@@H]3C=C4c5cccc6[nH]cc(c56)C[C@H]4N(C)C3)(C(C)C)C(=O)N12 | 7.4µM* | -16%[8.37 µM] | 5.9µM* | -10 | . | -2
Cc1ccccc1-n1ccnc1SCC(=O)Nc1cccc(S(=O)(=O)NC2=NCCC2)c1 | . | -1% | . | . | -61* | .
O=C(/C=C/c1ccco1)Nc1ccc(F)cc1 | 159% | . | 88% | . | -11 | .
CN1C(=O)N(C)c2ccc(Br)c3cccc1c23 | 15% | 14µM* | 31% | -2 | ? | 6
Cc1ccc(C2(c3ccc(C)cc3)CC2C(=O)NCc2cccnc2)cc1 (stereo not drawn) | 1.9µM* | ? | -26% | -12 | -18 | -4
COc1ccc(CN2CCC(C(=O)c3ccc(Cl)cc3)CC2)cc1 | ? | 11µM* | ? | . | -37 | -3
O=C(OCCOc1cccc(Cl)c1)c1ccc2ncsc2c1 | 39% | -20% | 33% | 34 | 4 | 17*
CCOC(=O)Cc1ccc(NC(=O)N2CCOc3ccc(C)cc32)cc1 | . | . | . | . | -3 | .
COc1ccc(C(=O)O/N=C(\N)c2ccc(Cl)cc2)cc1 | ? | ? | -26% | 88* | 71 | 37*
Cc1nc2c(-c3ccccc3)c(C)nn2c(C)c1CCC(=O)N1CCN(c2ccccc2)CC1 | . | . | . | . | 3 | .
COc1cc2c(C(=O)N3CCOCC3)c(CSc3ccccc3)n(C)c2cc1Br | ? | 10µM* | -15% | 21 | -9 | -7
NC(=O)CC(NC(=O)c1ccc(Br)cc1)c1ccc(NC2CCCCC2)c([N+](=O)[O-])c1 (stereo not drawn) | -3% | 25% | 14% | -1 | -29 | -2
CCOc1ccc(S(=O)(=O)N2CCCCC2)cc1NC(=O)CN1C(=O)NC(CC)(c2ccccc2)C1=O (stereo not drawn) | 12µM* | ? | 4.7µM* | -8 | -17 | -1
CCc1ccc(NC(=O)CSc2ccc(-c3sc(C)nc3C)nn2)cc1 | ? | 11µM* | -11% | -5 | -39 | 8
CCOc1ccc(NC(=S)N2CCC(c3ccc(C)cc3)C2)cc1 (stereo not drawn) | 3% | -25% | 8% | -8 | 4 | -2
SMILES | Pf growth 96h | HCV inhibitor | Pf growth 48h | Shiga toxin inh | HCMV inh | Cycloheximide cs
Cc1ccc(C(C(=O)Nc2ccc(C(C)C)cc2)N(C)C(=O)c2ccc(=O)[nH]c2)cc1 (stereo not drawn) | 330% | -3% | ? | -8 | -35 | -6
O=C(Nc1cccc2cccnc12)c1cccnc1 | . | 2% | 21% | -8 | 72 | -1
Cc1nc(NCc2ccc3c(c2)OCO3)c2oc3ccccc3c2n1 | -12% | ? | -8% | 2 | -16 | -7
Cc1ccc(NC(=O)COC(=O)c2ccc(=O)n(Cc3ccccc3)n2)cc1F | 27% | 12% | -3% | . | -9 | .
Cc1ccc2[nH]cc(C(=O)CN3CCOCC3)c2c1 | 25% | 16% | 35% | -18 | 3 | -4
Cc1ccccc1CC1(CO)CCCN(C(=O)c2cc(Cl)ccc2F)C1 (stereo not drawn) | 20% | -10% | 2% | 16 | 6 | -5
O=c1cccccc1NN=C1CCCCC1 | 110% | 0% | ? | 80* | -12 | 35*
O=C(COC(=O)CNS(=O)(=O)c1ccccc1)Nc1ncc(Cl)cc1Cl | 0% | 13% | 2% | . | 10 | .
CCOc1ccc(-c2nnc(Nc3ccc(OC)c(C(=O)N4CCCCC4)c3)c3ccccc23)cc1 | 1.2µM* | 14µM* | 4.1µM* | -5 | -23 | -3
COc1ccc(NC(=S)NC(=O)/C=C/c2ccco2)cc1 | 89% | -23% | 48% | 101* | 9 | 43*
COc1cc(/C=C/C(=O)OCC(=O)Nc2ccc3c(c2)OCO3)ccc1O | . | ? | . | . | -15 | .
Cc1[nH]c2ccccc2c1/C=N/NC(=O)c1cccc([N+](=O)[O-])c1 | 4% | -29% | 0% | 2 | -61* | 5
O=C(CCC1N=C2c3ccccc3N=C(SCc3ccccc3F)N2C1=O)NCc1ccccc1 (stereo not drawn) | . | . | . | . | 26 | .
O=C(N/N=C\c1cc2c(cc1[N+](=O)[O-])OCO2)c1cccs1 | ? | -16% | 5% | 20 | 75 | 8
O=C(COC(=O)c1ccc(O)cc1)Nc1cccc(S(=O)(=O)NC2=NCCC2)c1 | 6.6µM* | 14% | ? | . | 1 | .
CCN(Cc1ccccc1)C(=O)Nc1c(Cl)cccc1Cl | . | . | . | . | 33 | .
Cc1ccc2[nH]c(CCN(C)C)c(CN3CCOCC3)c2c1 | 2.3µM* | ? | 13µM* | . | -20 | .
Cc1cccc(Cc2ccc3ncc(-c4cccc(C(N)=O)c4)n3n2)c1 | . | . | . | . | -72* | .
COc1ccc(-c2[nH]ncc2CN2CCC(C(=O)c3ccc(F)cc3)CC2)cc1 | ? | -28% | ? | 4 | -1 | -1
COc1ccc(Sc2cnn(-c3ccccc3)c(=O)c2Cl)cc1 | -16% | -12% | 4% | -12 | ? | 2
CCOc1ccc(CCNC(=O)Cn2ccc3cc(S(=O)(=O)N4CCCCC4)ccc32)cc1 | . | . | . | . | -15 | .
CCc1sc(N(C(=O)Cc2ccccc2)c2ccccc2)nc1-c1ccccc1 | . | 17% | 13µM* | -11 | -38 | -4
Cc1ccc(C)c(NC(=O)CN(C)C(=O)COc2cccc3c2OC(C)(C)C3)c1 | ? | -12% | 19% | . | -16 | .
COC(=O)c1c(NC(=O)c2c(OC)cccc2OC)sc2c1CCCC2 | . | . | . | . | -31 | .
O=C(N/N=C/c1ccc([N+](=O)[O-])o1)c1cc2ccccc2o1 | ? | ? | ? | -11 | ? | 11
Cc1noc(C)c1CN1CCN2C=C(C(=O)NCCCc3ccccc3)OC2=NC1=O | . | . | . | . | 10 | .
